According to PubChem BioAssay (NCATS):
Results filed as inconclusive are left out. Entries that show only a call come without a potency. Calls of active or inactive are those of the source. Calls come from the whole dose curve; as a rule, active = well fitted inhibition curve with a large enough effect; inconclusive = small, poorly fitted or top-dose-only effect; inactive = no such curve, though single readings can be large or run the other way.

Biological target: Retinaldehyde dehydrogenase 3 (Homo sapiens) (UniProt P47895)
Assay: qHTS for Inhibitors of the Aldehyde Dehydrogenase Family (ALDH1A3) Primary screen (AID 2061315)
Details: ALDH inhibition qHTS; series mostly up to 56 µM

Structure (SMILES)	Potency
O=C(O)c1ccc2c(c1)C(=O)N([C@H](Cc1cccc3ccccc13)C(=O)O)C2=O	inactive
O=[S+]([O-])(Nc1ccc(C2CCNCC2)cc1)c1ccc(NCc2ccc(Br)cc2O)cc1	inactive
Cc1cc(C)nc(NC(=S)N2CCN(c3ccc(C(=O)O)cc3)CC2)c1	inactive
CNc1nnc(-c2cccc3ccccc23)o1	inactive
Cc1ccc(-c2ccc(=O)n(CC(=O)NCCc3ccccc3)n2)cn1	inactive
Cc1ccc(NC(=O)c2ccncc2NS(=O)(=O)c2ccc(C)cc2)cc1	inactive
CCCCNc1nc(C)nc2c1nc(-c1ccccc1)n2C1CCN(Cc2ccccc2)C1 (stereo not drawn)	inactive
CC(C)(C)OC(=O)n1c2ccsc2c2cnn(Cc3ccccc3F)c(=O)c21	inactive
CC(C)(C)OC(=O)NCc1nnc(-c2cc3ccccc3[nH]2)s1	inactive
Cc1ccc(OCCn2c(CCNC(=O)Cc3cc(F)ccc3F)nc3ccccc32)cc1	inactive
NC(=O)C1CCN(c2nc(-c3ccccc3C(F)(F)F)cs2)CC1	inactive
N#CCC(C1CCCC1)n1cc(-c2ncnc3[nH]ccc23)cn1 (stereo not drawn)	inactive
O=C(Nc1ccc(Cl)c(Cl)c1)Nc1nnc(Br)s1	inactive
O=C(Nc1cccnc1)C1CCCCC1	inactive
Cc1ccc(CNc2ncc(N3CCCCC3)cn2)cc1	inactive
O=C(Nc1ccccc1)Nc1nnc(-c2ccncc2)s1	inactive
O=C(Nc1ccc(Cl)c([N+](=O)[O-])c1)Nc1nnc(C2CCCCC2)s1	inactive
CNC(=O)C1=C(C)NC(Nc2nc3ccccc3o2)=NC1c1nn(C)cc1Cl (stereo not drawn)	inactive
Cc1cc(NC(=O)Nc2nnc(C3CCCCC3)s2)ccc1Cl	inactive
Cc1ccc(C2=NN(CC(=O)NCCc3ccccc3)C(=O)C2)cc1	inactive
C=C1C(=O)OC2C3=C(C)C(=O)CC3C(C)CC(O)C12 (stereo not drawn)	inactive
O=C(Cn1nc(-c2ccc(OC(F)(F)F)cc2)ccc1=O)NCCc1ccccc1	inactive
Cc1cccc(-c2ccc3ncnc(NCc4cccnc4)c3c2)c1	inactive
